A selection: hits, their analogues and other compounds. The true share with any hit is near 18%.
PLK1 PBD block: qHTS for Inhibitors of PLK1-PDB (polo-like kinase 1 - polo-box domain): Primary Screen. Potency, µM, actives largely listed as inhibitors. actives 2.8% (n = 360,000). Plk1 PBD binding of FITC phosphopeptide, fluorescence polarization. Serine/threonine-protein kinase PLK1 (Homo sapiens), P53350; note: series mostly up to about 57 µM; nearly all actives have a fitted effect of over 65% in size
Target sequence (P53350 whole entry, looked up, the tested form may be a part): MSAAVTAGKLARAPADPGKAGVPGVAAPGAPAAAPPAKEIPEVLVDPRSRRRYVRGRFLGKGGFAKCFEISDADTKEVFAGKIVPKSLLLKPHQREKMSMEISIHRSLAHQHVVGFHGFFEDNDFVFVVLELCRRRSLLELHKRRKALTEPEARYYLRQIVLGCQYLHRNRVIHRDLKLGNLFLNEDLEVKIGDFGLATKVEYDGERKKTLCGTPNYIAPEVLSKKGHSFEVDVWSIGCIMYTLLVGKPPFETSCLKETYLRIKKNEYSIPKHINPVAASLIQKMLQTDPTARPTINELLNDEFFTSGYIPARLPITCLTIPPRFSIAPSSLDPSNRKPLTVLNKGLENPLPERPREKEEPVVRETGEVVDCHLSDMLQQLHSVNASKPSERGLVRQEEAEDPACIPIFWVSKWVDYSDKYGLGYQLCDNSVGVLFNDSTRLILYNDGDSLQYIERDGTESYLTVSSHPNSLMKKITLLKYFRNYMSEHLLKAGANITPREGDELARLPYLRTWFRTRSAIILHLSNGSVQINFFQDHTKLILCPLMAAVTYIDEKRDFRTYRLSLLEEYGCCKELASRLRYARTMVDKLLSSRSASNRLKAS
TDP1 inh: qHTS Assay for Inhibitors of Tyrosyl-DNA Phosphodiesterase (TDP1); Tyrosyl-DNA phosphodiesterase 1 (Homo sapiens), Q9NUW8; recombinant TDP1, AlphaScreen DNA substrate cleavage; Potency, µM (titrated, usually from 130 µM), actives largely listed as inhibitors; actives 0.28% (n = 350,000); AID 485290, 2010; note: nearly all actives have a fitted effect of over 40% in size
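Recombinant E. coli-expressed Tdp1 (1 nM) preincubated with compound 15 min at RT, then 5'-biotin/3'-phosphotyrosine-FITC DNA substrate (15 nM) added for 5 min. AlphaScreen beads (10 ug/ml) added, 10 min RT; tyrosine-FITC cleavage read as signal loss.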
DT40 TDP1 no CPT: qHTS for Inhibitors of human tyrosyl-DNA phosphodiesterase 1 (TDP1): qHTS in cells in absence of CPT | DT40 Tdp1-/- hTDP1 cells, no CPT, ATP luminescence, 48 h | Potency, µM (series often up to 46.2 µM), hits mostly inhibitors | actives 15% (n = 420,000); note: nearly all actives have a fitted effect of over 55% in size
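DT40 Tdp1-/-;hTDP1 cells, no CPT (DMSO vehicle only), 400 cells/well; compounds pin-transferred; ≥48 hr, 37 °C; CellTiter-Glo 30 min RT dark, luminescence read.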
VDR inh: Inhibitors of the vitamin D receptor (VDR): qHTS | AID 504847, 2011 | Potency, µM, most hits filed as inhibitors | VDR-SRC2-3 peptide fluorescence polarization, 2 h | Vitamin D3 receptor (Homo sapiens), P11473 | actives 0.93% (n = 400,000)
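Measured by FP: displacement of SRC2-3 coactivator peptide from VDR by library compounds, following a two-hour ambient incubation.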
DT40 TDP1 CPT: qHTS for Inhibitors of human tyrosyl-DNA phosphodiesterase 1 (TDP1): qHTS in cells in presence of CPT | chicken DT40 Tdp1-/-;hTDP1 cells + 20 nM CPT, ATP luminescence, 48 h | Potency, µM (titrated, usually from 46.2 µM), actives largely listed as inhibitors | actives 12% (n = 420,000); note: nearly all actives have a fitted effect of over 55% in size
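Chicken DT40 Tdp1-/- cells complemented with human TDP1, 400 cells/well, exposed to compounds plus 20 nM camptothecin for at least 48 h at 37 C; viability read as ATP content by CellTiter-Glo luminescence.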
KAT2A inh: qHTS Assay for Inhibitors of GCN5L2; Histone acetyltransferase KAT2A (Homo sapiens), Q92830; GCN5L2 HAT assay, ThioGlo1 CoA-SH fluorescence; Potency, µM (doses to about 58.9 µM), actives largely listed as inhibitors; actives 0.21% (n = 390,000); AID 504327, 2011
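Fluorescence readout, Ex340nm/Em540nm: ThioGlo1 (50uM final) reacts with free CoA thiol released as 20nM GCN5L2 acetylates H3(1-25) peptide (75uM) using acetyl-CoA (70uM). Compound and enzyme sat 15 min beforehand; 20 min room-temperature reaction.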
Numbers stand for hits; . = inactive; ? = inconclusive; / = no result given; [ ] = another dose, or the depositor's remark. Calls come from the whole dose curve; as a rule, active = well fitted curve in the direction sought with a large enough effect; inconclusive = small, poorly fitted or top-dose-only effect, or another doubt; inactive = no such curve, though single readings can be large; an effect the other way counts as inactive or inconclusive.

SMILES | PLK1 PBD block | TDP1 inh | DT40 TDP1 no CPT | VDR inh | DT40 TDP1 CPT | KAT2A inh
Cc1c(C(=O)N2CCC(C(N)=O)CC2)oc2ccc(Br)cc12 | . | . | . | . | . | .
COCCC(=O)N1CCC(Oc2ccc(C(=O)N3CCCCCC3)cc2)CC1 | 11µM | . | . | ? | ? | .
COc1ccc(C(=O)c2c(-c3cccc(C)c3)oc3ccc(N4CCOCC4)cc23)cn1 | . | / | 15µM | . | ? | .
Cc1cc(NC(=O)CCN2C(=O)C3C4C=CC(C4)C3C2=O)c2ccccc2n1 (stereo not given) | . | . | 21µM | . | ? | ?
CCOc1ccc(CNC(=O)c2ccc3c(c2)N(CC)CCS3)cc1 | . | . | ? | . | ? | .
COc1ccccc1-c1cc(NC=O)c2ncc(-c3cccc(C(=O)N(C)C)c3)n2c1 | . | / | ? | / | ? | /
O=C(CSc1oc(-c2ccccc2)nc1S(=O)(=O)c1ccc(Cl)cc1)NC1CCCCC1 | / | . | . | . | . | .
Cc1cc(-c2nnc3n2N=C(c2ccc(-c4ccccc4)cc2)CS3)n[nH]1 | ? | . | 14.6µM | . | 23.1µM | .
NS(=O)(=O)c1cccc(NC(=O)c2cc3ccccc3o2)c1 | 21µM | . | ? | . | ? | .
c1ccc(-c2nc(NC3CCCC3)c3ccccc3n2)cc1 | . | / | . | . | ? | .
CC(=O)Nc1ccc(S(=O)(=O)NCc2ccncc2)cc1 | . | . | 9.2µM | . | 9.2µM | .
COc1ccc(Nc2ncc3c(n2)CCN(Cc2ccc(Br)s2)C3)c(OC)c1 | / | . | 13µM | . | 21µM | .
COc1ccc2c(c1)-c1nc(-n3ncc(C(=O)NC[C@@H]4CCCN5CCCC[C@H]45)c3C)ncc1CC2 | / | / | 9.2µM | / | ? | /
Cc1ccc(CNC(=O)c2ccc3c(c2)N(Cc2cccc(Cl)c2)C(=O)CS3)cc1 | / | . | 21µM | . | ? | .
CCNc1ncc2nc(-c3ccc(F)cc3)c(=O)n(C)c2n1 | / | / | . | . | ? | .
Cc1ccc(C)c(S(=O)(=O)N2CCCC2CNC(=O)C(=O)Nc2ccccc2)c1 (stereo not given) | . | / | ? | / | . | /
O=C(Nc1ncc(Cc2ccccc2)s1)C1CCN(C(=O)c2ccco2)CC1 | / | / | ? | . | ? | /
CC(=O)OC(COc1cccc(C)c1)Cn1cnc2ccccc21 (stereo not given) | . | . | 16µM | . | ? | ?
CCCCc1c(-c2ccccc2OC)ncn1Cc1cccc(-c2ccccc2)c1 | . | / | 6.5µM | / | 12µM | /
COc1cc(C(=O)Nc2ccncc2)cc(OC)c1OC | . | . | ? | . | . | .
COc1cccc(-c2nnc(NC(C)=O)o2)c1 | . | / | . | . | . | .
S=C(NCCC1=CCCCC1)NCc1ccco1 | . | . | 10µM | . | 16µM | .
O=C(COC(=O)c1ccc(Cl)c(S(=O)(=O)NCc2ccccc2)c1)NC1CC1 | . | . | . | . | . | .
Cc1[nH]c2ccccc2c1C(=O)C(=O)NCc1ccncc1 | . | / | . | . | . | /
CCOC(=O)C1=C(C(=O)OCC)N(CC)CCC1=O | ? | / | . | . | . | /
SMILES | PLK1 PBD block | TDP1 inh | DT40 TDP1 no CPT | VDR inh | DT40 TDP1 CPT | KAT2A inh
COc1ccc(NC(=O)c2ccc3c(=O)n4c(nc3c2)CCCCC4)cc1 | ? | . | ? | . | ? | .
CCc1noc(C)c1C(=O)NCCN1C(=O)S/C(=C\c2ccccc2F)C1=O | . | / | 18µM | / | 18µM | /
N=C(N)SCc1nc2ccccc2c(=O)n1-c1ccccc1Cl | . | . | 21µM | . | 26µM | .
O=C(NCCc1csc(-c2cccnc2)n1)c1ccc(Br)o1 | . | . | 18µM | . | ? | .
Cn1c(=O)c2c(nc(NCc3ccco3)n2CC(O)COc2ccccc2)n(C)c1=O (stereo not given) | . | . | 9.2µM | . | ? | .
CCOC(=O)CC1c2cc(OCC)c(OCC)cc2CCN1C(=O)Nc1cccc(Cl)c1 (stereo not given) | / | . | 16.4µM | . | ? | .
O=C(NCCN1CCC(n2c(=O)[nH]c3ccccc32)CC1)c1ccccc1 | . | / | . | / | . | /
C=C(C)C(O)/C=C/CCCCCCC (stereo not given) | / | .[21 µM] | / | / | / | /
COc1ccc(C(=O)c2ccccc2C(=O)c2ccccc2)cc1 | . | / | 16µM | . | ? | /
Cc1cc(OC(C)C(=O)N(Cc2ccco2)C2CCS(=O)(=O)C2)ccc1Cl (stereo not given) | . | / | ? | ? | ? | .
COc1cccc(C(C)(O)c2nc(-c3ccccc3C)cs2)c1 (stereo not given) | . | / | ? | / | ? | /
O=C(O)C(c1ccccc1)N1C(=O)/C(=C\c2ccc(O)c(O)c2)SC1=S (stereo not given) | . | / | . | . | . | .
Cc1ccc(C)c(C(=O)CSc2n[nH]c(C)n2)c1 | ? | . | ? | ? | ? | .
COc1ccccc1C(=O)NCC(=O)OCCCOC(=O)CNC(=O)c1ccccc1OC | . | . | . | . | . | .
Cc1nc(Nc2cccc(C(C)O)c2)c2nnn(Cc3ccccc3F)c2n1 (stereo not given) | . | . | . | . | . | .
CC(=O)c1c(C)[nH]c(C(=O)OCC(=O)Nc2ccccc2Cl)c1C | . | . | 15µM | . | 16µM | .
COc1ccc(S(=O)(=O)Nc2cccc3cccnc23)cc1 | / | . | / | . | / | /
CCOC(=O)N1CCN(C(=O)c2cc3c(=O)n(C)c4ccccc4c3n2C)CC1 | . | . | 16.4µM | . | 20.6µM | .
COC(=O)c1sccc1NC(=O)c1ccccc1 | . | . | . | . | . | .
Cc1ccc(Cn2cc(CCC(=O)NC3CCCCC3)c3ccccc32)cc1 | / | . | 15µM | . | ? | .

Assay outcomes (PubChem)
